# From the supplement of paper PMC7411054
# Structures can show the parent of a compound that is named as a salt.
# Test system: WPMY1-TUBA1B-RELA
# Experiment: lowest phenotypically active concentration; higher = less potent
# Conditions: treatment time: 24 h
# Procedure, shortened: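 Each of fifteen gene-edited A549, HepG2 and WPMY1 reporter lines, marked with BFP for segmentation and GFP and RFP/FusionRed, was treated in four wells at 0.3, 1, 3 or 9 µM for 24 h prior to live imaging. Normalisation of per-well live-cell features used solvent control wells. Deviation needed ≥3 of 4 wells beyond the 95th percentile of control Euclidean distances, and reproducibility needed a median replicate Pearson correlation above the 95th percentile of non-replicates. Both were required for phenotypic activity.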
row,SMILES,lowest phenotypically active concentration [µM]
1,CC[C@H]1CN2CC[C@H]1C[C@@H]2[C@@H](O)c1ccnc2ccc(OC)cc12 [Hydroquinidine HCl],9
2,C[C@@]1(CO)[C@H](O)CC[C@@]2(C)[C@H]1CC[C@H]1C[C@@H]3C[C@@]12CC[C@]3(O)CO [Aphidicolin],≤ 0.3
3,COC(=O)[C@@]1(O)C[C@H]2O[C@]1(C)n1c3ccccc3c3c4c(c5c6ccccc6n2c5c31)C(=O)NC4,≤ 0.3
4,CC(C)[C@@]1(NC(=O)[C@@H]2C[C@@H]3c4cccc5[nH]cc(c45)C[C@H]3N(C)C2)O[C@@]2(O)[C@@H]3CCCN3C(=O)[C@H](Cc3ccccc3)N2C1=O [Dihydroergocristine mesylate],9
5,C[C@]12CC[C@H]3[C@@H](CC[C@]4(O)C[C@@H](O)CC[C@]34C=O)[C@@]1(O)CC[C@@H]2C1=CC(=O)OC1 [Strophanthidin],≤ 0.3
6,C=C1[C@@H](O)C2C=CC[C@H](C)C(=O)[C@](C)(O)C=C[C@@H](OC(C)=O)[C@]23C(=O)N[C@H](Cc2ccccc2)[C@@H]3[C@@H]1C (stereo not given in full) [Cytochalasin D],≤ 0.3
7,COc1ccc(C[C@H]2NC[C@H](O)[C@H]2OC(C)=O)cc1 [Anisomycin],≤ 0.3
8,C[C@@H]1CC[C@H]2[C@@H](C)C(=O)O[C@@H]3O[C@@]4(C)CC[C@@H]1[C@]32OO4 [Artemisinin],≤ 0.3
9,Cc1sc2c(c1C)C(c1ccc(Cl)cc1)=N[C@@H](CC(=O)OC(C)(C)C)c1nnc(C)n1-2,1
10,C[C@@]12C(=O)OC(=O)[C@]1(C)[C@H]1CC[C@@H]2O1 [Cantharidin],3
